From PubChem BioAssay (NCI)
This is part of a sample that, as a whole, favours compounds with a hit. Of some 83,000 tested, about 20% had one in any assay.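 Single-concentration screen, 48 h exposure, 96-well plates. Endpoint: percent growth. Below 10 = active.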 The source made the active and inactive calls.

What was measured:
Experiment in all cases: NCI-60 one-dose screen, 48 h (100 = growth as untreated, 0 = no growth, -100 = all killed)
Details in all cases: 10 µM unless noted
SR leukemia = test system: SR leukemia
RPMI-8226 leukemia = test system: RPMI-8226 leukemia
OVCAR-8 ovarian = test system: OVCAR-8 ovarian
OVCAR-5 ovarian = test system: OVCAR-5 ovarian
OVCAR-4 ovarian = test system: OVCAR-4 ovarian
SK-OV-3 ovarian = test system: SK-OV-3 ovarian
IGROV1 ovarian = test system: IGROV1 ovarian
OVCAR-3 ovarian = test system: OVCAR-3 ovarian
NCI/ADR-RES ovarian = test system: NCI/ADR-RES ovarian
HS 578T breast = test system: HS 578T breast

Measured: growth

COC1=C(OC)C(=O)C=CC1=O
inactive: SR leukemia 38.1% | RPMI-8226 leukemia 91.4% | OVCAR-8 ovarian 110% | OVCAR-5 ovarian 116% | OVCAR-4 ovarian 102% | SK-OV-3 ovarian 114% | IGROV1 ovarian 96.5% | OVCAR-3 ovarian 83.6% | NCI/ADR-RES ovarian 109%

O=C(C[n+]1ccccc1Cl)c1ccc2c(c1)CCCC2
inactive: SR leukemia 59.8% | RPMI-8226 leukemia 90.3% | OVCAR-8 ovarian 102% | OVCAR-5 ovarian 102% | OVCAR-4 ovarian 83.6% | SK-OV-3 ovarian 99.7% | IGROV1 ovarian 107% | OVCAR-3 ovarian 93.6% | HS 578T breast 111% | NCI/ADR-RES ovarian 109%

O=C(NCCNc1nccc(-c2c(-c3cccc(O)c3)nc3sccn23)n1)c1ccc(N2CCOCC2)c(C(F)(F)F)c1
inactive: SR leukemia 76.1% | RPMI-8226 leukemia 58.8% | OVCAR-8 ovarian 72.8% | OVCAR-5 ovarian 91.2% | OVCAR-4 ovarian 105% | SK-OV-3 ovarian 66.4% | IGROV1 ovarian 54.3% | OVCAR-3 ovarian 89.1% | NCI/ADR-RES ovarian 95.4%

CNC(=O)NN
inactive: SR leukemia 104% | RPMI-8226 leukemia 91.9% | OVCAR-8 ovarian 97.5% | OVCAR-5 ovarian 82.5% | OVCAR-4 ovarian 110% | SK-OV-3 ovarian 95.9% | IGROV1 ovarian 108% | OVCAR-3 ovarian 91.8% | NCI/ADR-RES ovarian 105%

O=C1OC(=O)C2C3CC(c4ccccc43)C12 (stereo not drawn)
inactive: SR leukemia 104% | RPMI-8226 leukemia 99.7% | OVCAR-8 ovarian 92.4% | OVCAR-5 ovarian 85.5% | OVCAR-4 ovarian 112% | SK-OV-3 ovarian 95.8% | IGROV1 ovarian 109% | OVCAR-3 ovarian 125% | NCI/ADR-RES ovarian 112%

Nc1ncnc2c1ccn2-c1cccc(NC(=O)c2cccc(C(F)(F)F)c2)c1
inactive: SR leukemia 54.6% | RPMI-8226 leukemia 52.9% | OVCAR-8 ovarian 78% | OVCAR-5 ovarian 81.4% | OVCAR-4 ovarian 68.7% | SK-OV-3 ovarian 93.3% | IGROV1 ovarian 87.5% | OVCAR-3 ovarian 80% | NCI/ADR-RES ovarian 78.4%

Cc1cc(NC(=O)c2cccc(C(F)(F)F)c2)ccc1-n1ccc2c(NC(=O)c3ccccc3)nccc21
inactive: SR leukemia 96.3% | RPMI-8226 leukemia 73.3% | OVCAR-8 ovarian 98.2% | OVCAR-5 ovarian 98.3% | OVCAR-4 ovarian 96.7% | SK-OV-3 ovarian 108% | IGROV1 ovarian 92.7% | OVCAR-3 ovarian 95.7% | NCI/ADR-RES ovarian 102%

O=C(Nc1ccc(-n2cc(-c3ccncc3)c(-c3ccc(O)c(Cl)c3)n2)cc1)c1cc(Cl)cc(Cl)c1
inactive: SR leukemia 14.8% | OVCAR-8 ovarian 30.3% | OVCAR-5 ovarian 71.4% | OVCAR-4 ovarian 78.1% | SK-OV-3 ovarian 70.2% | IGROV1 ovarian 43.2% | OVCAR-3 ovarian 27% | NCI/ADR-RES ovarian 28.7%
active: RPMI-8226 leukemia -19.5%

O=C(Nc1cccc(-n2ccc3c(NC(=O)c4ccccc4)nccc32)c1)Nc1ccc(Cl)c(C(F)(F)F)c1
active: SR leukemia -11.6% | RPMI-8226 leukemia -35% | OVCAR-8 ovarian 4.34% | SK-OV-3 ovarian 7.74% | OVCAR-3 ovarian -21.1% | NCI/ADR-RES ovarian -10.9%
inactive: OVCAR-5 ovarian 27.6% | OVCAR-4 ovarian 73.7% | IGROV1 ovarian 16.7%

O=C(NCCNc1nccc(-c2c(-c3cccc(O)c3)nc3sccn23)n1)c1ccccc1O
inactive: SR leukemia 63.2% | RPMI-8226 leukemia 11.6% | OVCAR-8 ovarian 41.3% | OVCAR-5 ovarian 88.7% | OVCAR-4 ovarian 96.2% | SK-OV-3 ovarian 60.5% | IGROV1 ovarian 31.6% | OVCAR-3 ovarian 60.2% | NCI/ADR-RES ovarian 73.6%

O=C(Nc1cccc(-n2ccc3c(NC(=O)c4ccccc4)nccc32)c1)Nc1cc(C(F)(F)F)cc(C(F)(F)F)c1
active: SR leukemia -14.9% | RPMI-8226 leukemia -30.6% | OVCAR-8 ovarian -32.1% | IGROV1 ovarian 6.92% | OVCAR-3 ovarian -26.9% | NCI/ADR-RES ovarian -30.5%
inactive: OVCAR-5 ovarian 28% | OVCAR-4 ovarian 43.9% | SK-OV-3 ovarian 13.5%

CC(=O)N[C@@H](CNC(=O)c1cc(NC(=O)c2cc(NC(=O)c3cc(NC(=O)c4nccn4C)cn3C)cn2C)cn1C)CC(=O)Nc1cn(C)c(C(=O)Nc2cc(C(=O)Nc3cc(C(=O)Nc4cc(C(=O)NCCCN(C)CCCNC(=O)c5cccc(C(=O)O)c5)n(C)c4)n(C)c3)n(C)c2)n1
inactive: SR leukemia 77.2% | RPMI-8226 leukemia 105% | OVCAR-8 ovarian 96% | OVCAR-5 ovarian 121% | OVCAR-4 ovarian 64% | SK-OV-3 ovarian 115% | IGROV1 ovarian 113% | OVCAR-3 ovarian 102% | NCI/ADR-RES ovarian 87.4%

O=C(Nc1ccc(-n2ccc3c(NC(=O)c4ccccc4)nccc32)cc1)c1cccc(C(F)(F)F)c1
active: SR leukemia -2.23% | RPMI-8226 leukemia 6.14%
inactive: OVCAR-8 ovarian 30.4% | OVCAR-5 ovarian 52.5% | OVCAR-4 ovarian 108% | SK-OV-3 ovarian 36.2% | IGROV1 ovarian 33.3% | OVCAR-3 ovarian 20.9% | NCI/ADR-RES ovarian 19.8%

O=C(Nc1ccc(-n2cc(-c3ccncc3)c(-c3ccc(O)c(Cl)c3)n2)cc1)Nc1cc(C(F)(F)F)cc(C(F)(F)F)c1
inactive: SR leukemia 69.7% | RPMI-8226 leukemia 45% | OVCAR-8 ovarian 56.4% | OVCAR-5 ovarian 75.7% | OVCAR-4 ovarian 82.2% | SK-OV-3 ovarian 81.7% | IGROV1 ovarian 56.3% | OVCAR-3 ovarian 33.3% | NCI/ADR-RES ovarian 55%

CC/C(=C(\CC)c1ccc(OCCN(CC)CC)cc1)c1ccc(OCCN(CC)CC)cc1
active: SR leukemia -8.6%
inactive: RPMI-8226 leukemia 18.3% | OVCAR-8 ovarian 53.3% | OVCAR-5 ovarian 38.7% | OVCAR-4 ovarian 38.1% | SK-OV-3 ovarian 64.2% | IGROV1 ovarian 59.9% | OVCAR-3 ovarian 45.5% | NCI/ADR-RES ovarian 57.6%

O=C(NCCNc1nccc(-c2c(-c3cccc(O)c3)nc3sccn23)n1)c1cc(N2CCOCC2)cc(C(F)(F)F)c1
inactive: SR leukemia 97.3% | RPMI-8226 leukemia 67% | OVCAR-8 ovarian 78.1% | OVCAR-5 ovarian 101% | OVCAR-4 ovarian 133% | SK-OV-3 ovarian 94% | IGROV1 ovarian 80.4% | OVCAR-3 ovarian 107% | NCI/ADR-RES ovarian 103%

COc1cccc(-c2nc3sccn3c2-c2ccnc(NCCNC(=O)Nc3cccc(C(F)(F)F)c3)n2)c1
inactive: SR leukemia 38.5% | RPMI-8226 leukemia 20.4% | OVCAR-8 ovarian 21.3% | OVCAR-5 ovarian 103% | OVCAR-4 ovarian 91.1% | SK-OV-3 ovarian 78.6% | IGROV1 ovarian 50.9% | OVCAR-3 ovarian 66.3% | NCI/ADR-RES ovarian 27.2%

Cc1ccccc1C[P+](c1ccccc1)(c1ccccc1)c1ccccc1
inactive: SR leukemia 22.2% | RPMI-8226 leukemia 10% | OVCAR-8 ovarian 18.7% | OVCAR-5 ovarian 55.2% | SK-OV-3 ovarian 42.6% | IGROV1 ovarian 20% | NCI/ADR-RES ovarian 114%
active: OVCAR-4 ovarian 3.27% | OVCAR-3 ovarian 1.98%

O=C(Nc1cccc(-n2ccc3c(NC(=O)c4ccccc4)nccc32)c1)c1cc(N2CCOCC2)cc(C(F)(F)F)c1
active: SR leukemia -14.2% | RPMI-8226 leukemia -42.4% | OVCAR-8 ovarian 2.86% | SK-OV-3 ovarian 5% | IGROV1 ovarian 4.25% | OVCAR-3 ovarian -34.8% | NCI/ADR-RES ovarian 7.24%
inactive: OVCAR-5 ovarian 19.3% | OVCAR-4 ovarian 83.1%

O=C(Nc1ccc(-n2ccc3c(NC(=O)c4ccccc4)ncnc32)cc1)c1ccc(Cl)c(C(F)(F)F)c1
active: SR leukemia -19.6% | RPMI-8226 leukemia 6.7% | OVCAR-8 ovarian 3.65% | OVCAR-3 ovarian -3.5%
inactive: OVCAR-5 ovarian 52% | OVCAR-4 ovarian 17.1% | SK-OV-3 ovarian 65.6% | IGROV1 ovarian 15.3% | NCI/ADR-RES ovarian 29.9%

O=C(Nc1ccc(-n2cc(-c3ccncc3)c(-c3ccc(O)c(Cl)c3)n2)cc1)c1ccc(Cl)c(C(F)(F)F)c1
inactive: OVCAR-8 ovarian 17.8% | OVCAR-5 ovarian 61.6% | OVCAR-4 ovarian 62.6% | SK-OV-3 ovarian 56% | IGROV1 ovarian 52.9% | NCI/ADR-RES ovarian 18.5%
active: SR leukemia 8.48% | RPMI-8226 leukemia -26.9% | OVCAR-3 ovarian 4.18%

NN=C(c1ccc(Cl)cc1)c1ccc(Cl)cc1
inactive: SR leukemia 104% | RPMI-8226 leukemia 102% | OVCAR-8 ovarian 104% | OVCAR-5 ovarian 95% | OVCAR-4 ovarian 103% | SK-OV-3 ovarian 105% | IGROV1 ovarian 119% | OVCAR-3 ovarian 107% | NCI/ADR-RES ovarian 108%

OCCOCC(F)(F)F
inactive: SR leukemia 78.7% | RPMI-8226 leukemia 90.2% | OVCAR-8 ovarian 116% | OVCAR-5 ovarian 96% | OVCAR-4 ovarian 100% | SK-OV-3 ovarian 113% | IGROV1 ovarian 113% | OVCAR-3 ovarian 109% | NCI/ADR-RES ovarian 106%

O=C(Nc1cccc(-n2ccc3c(NC(=O)c4ccccc4)ncnc32)c1)Nc1ccc(Cl)c(C(F)(F)F)c1
inactive: SR leukemia 17.7% | RPMI-8226 leukemia 16.2% | OVCAR-8 ovarian 25.9% | OVCAR-5 ovarian 48.1% | OVCAR-4 ovarian 64.4% | SK-OV-3 ovarian 52.2% | IGROV1 ovarian 32.5% | OVCAR-3 ovarian 26.1% | NCI/ADR-RES ovarian 34.8%

O=C(Nc1ccc(-n2ccc3c(NC(=O)c4ccccc4)nccc32)cc1)Nc1ccc(Cl)c(Cl)c1
active: SR leukemia -30.3% | RPMI-8226 leukemia -49.6% | OVCAR-8 ovarian -45% | OVCAR-4 ovarian -4.39% | IGROV1 ovarian 4.31% | OVCAR-3 ovarian -79.6% | NCI/ADR-RES ovarian -34.4%
inactive: OVCAR-5 ovarian 50% | SK-OV-3 ovarian 59.7%

Nc1nccc2c1ccn2-c1ccc(NC(=O)Nc2cccc(C(F)(F)F)c2)cc1
inactive: SR leukemia 91.5% | RPMI-8226 leukemia 67.4% | OVCAR-8 ovarian 93.1% | OVCAR-5 ovarian 97.9% | OVCAR-4 ovarian 108% | SK-OV-3 ovarian 104% | IGROV1 ovarian 95.1% | OVCAR-3 ovarian 80.8% | NCI/ADR-RES ovarian 89.3%

COc1ccc(-c2nn(-c3ccc(NC(=O)c4cc(C(F)(F)F)cc(C(F)(F)F)c4)cc3)cc2-c2ccncc2)cc1Cl
inactive: SR leukemia 73.6% | RPMI-8226 leukemia 10.7% | OVCAR-8 ovarian 68.2% | OVCAR-5 ovarian 64% | OVCAR-4 ovarian 90.5% | SK-OV-3 ovarian 78.4% | IGROV1 ovarian 74.7% | OVCAR-3 ovarian 60.1% | NCI/ADR-RES ovarian 63.5%

O=[N+]([O-])c1cccc(C(c2ccccc2)c2ccccc2)c1
inactive: SR leukemia 78.3% | RPMI-8226 leukemia 82.9% | OVCAR-8 ovarian 98% | OVCAR-5 ovarian 85.6% | OVCAR-4 ovarian 98.2% | SK-OV-3 ovarian 95.6% | IGROV1 ovarian 84.5% | OVCAR-3 ovarian 98.3% | NCI/ADR-RES ovarian 95.8%
